Experimental data reported in PubChem BioAssay (EPA / NIEHS).
Records with an inconclusive call do not appear. Calls of active or inactive are those of the source. The calls were made as follows, unless noted: active = hit-call score of the fitted dose curve at least 0.9, where 1 is the maximum; inconclusive = response in the unintended direction; inactive = score below 0.9.

Assays:
[1] = read-out: UDP glucuronosyltransferase (UGT1A6), UGT1A6 (gene 54578); experiment: LTEA_HepaRG_UGT1A6: Life Technologies and Expression Analysis (LTEA) Assay for UDP glucuronosyltransferase (UGT1A6) using HepaRG (AID 2283539; active = hit-call score of the fitted dose curve at least 0.9, where 1 is the maximum; inactive = score below 0.9); settings: mRNA level, 48 h; actives raise or lower the signal
Outline: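 Expression was quantified by TaqMan qRT-PCR on Fluidigm arrays with ACTB/GAPDH/POLR2A normalization and bidirectional fitting against 0.5% DMSO. HepaRG cells (~100,000/well) were treated in duplicate for 48 h at eight half-log concentrations up to 100 uM in serum-free induction medium.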

[2] = LTEA_HepaRG_LDH_cytotoxicity: Cytotoxicity Assessment in the Life Technologies and Expression Analysis (LTEA) Assay (AID 2283563);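 as to AC50: LDH activity released into spent culture medium as a marker of cell death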
Outline: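 LDH release into culture medium read after 48 h chemical treatment of HepaRG cells. Duplicate wells, eight-point half-log series topping at 100 uM, 0.5% DMSO vehicle and baseline.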

[3] = Tanguay_ZF_120hpf_YSE_legacy: (Legacy) Oregon State University Tanguay Lab 120 Hour Post-fertilization zebrafish Assay for Yolk Sac Edema (AID 2283634);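 as to AC50: actives raise the incidence of yolk sac edema above the DMSO baseline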
Outline: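 Presence or absence of yolk sac edema was recorded at 120 hpf in surviving larvae. These were wild-type Tropical 5D embryos, chorion removed at 4 hpf, held in static exposure at 28C from 6 hpf with 0.64% DMSO vehicle.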

[4] = Tanguay_ZF_120hpf_AXIS_legacy: (Legacy) Oregon State University Tanguay Lab 120 Hour Post-fertilization zebrafish Assay for Body Axis Malformation (AID 2283635);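 as to AC50: potency for an increased fraction of larvae scored with body axis malformation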
Outline: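 Binary scoring of axis defects at 120 hpf under brightfield, fitted positive versus DMSO. Tropical 5D embryos, chorion removed by pronase at 4 hpf, were singly exposed in sealed, dark plates at 28C from 6 hpf; DMSO 0.64% final.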

[5] = Tanguay_ZF_120hpf_EYE_legacy: (Legacy) Oregon State University Tanguay Lab 120 Hour Post-fertilization zebrafish Assay for Eye Malformation (AID 2283636);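 also: binary presence or absence of eye malformation scored by brightfield in 120 hpf larvae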
Outline: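 5D wild-type embryos, pronase-dechorionated at 4 hpf; static exposure 6–120 hpf, 28C, dark; DMSO 0.64% final; 5uM trimethyltin chloride positive control. Binary eye-defect scoring at 120 hpf; dead embryos not scored.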

[6] = Tanguay_ZF_120hpf_SNOU_legacy: (Legacy) Oregon State University Tanguay Lab 120 Hour Post-fertilization zebrafish Assay for Snout Malformation (AID 2283637)
Outline: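 Binary brightfield scoring of snout malformation at 120 hpf. Dechorionated 5D wild-type embryos, one per well, static exposure from 6 hpf at 28C, sealed and dark; final DMSO 0.64% (vol/vol), DMSO as baseline; 5uM trimethyltin chloride positive control.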

[7] = Tanguay_ZF_120hpf_JAW_legacy: (Legacy) Oregon State University Tanguay Lab 120 Hour Post-fertilization zebrafish Assay for Jaw Malformation (AID 2283638);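 as to AC50: active means more embryos with jaw malformation than DMSO controls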
Outline: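 Binary jaw-malformation call at 120 hpf by brightfield microscopy. Embryos (Tropical 5D strain, chorion removed at 4 hpf) were dosed statically at 6 hpf, one per well, at 28C with 0.64% DMSO. Embryos that died were not scored.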

[8] = Tanguay_ZF_120hpf_PE_legacy: (Legacy) Oregon State University Tanguay Lab 120 Hour Post-fertilization zebrafish Assay for Pericardial Edema (AID 2283640);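 as to AC50: potency for increased incidence of pericardial edema versus DMSO baseline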
Outline: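 Scoring was binary, by brightfield microscopy at 120 hpf, and skipped where mortality occurred. Wild-type embryos were kept under sealed, foil-covered static exposure at 28C in 0.64% (vol/vol) DMSO.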

[9] = Tanguay_ZF_120hpf_BRAI_legacy: (Legacy) Oregon State University Tanguay Lab 120 Hour Post-fertilization zebrafish Assay for Brain Malformation (AID 2283641)
Outline: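 Binary brightfield scoring of brain malformation at 120 hpf in Tropical 5D larvae held under static exposure at 28C (0.64% v/v DMSO), non-mortality endpoints skipped if dead. Positive control: 5uM trimethyltin chloride; fit versus DMSO.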

[10] = TOX21_p53_BLA_p2_viability: Viability Assessment in the Tox21 HCT-116 p53 Agonism Beta-lactamase Assay, Phase 2 (AID 2283591);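 also: compound exposure lasted 16 h at 37 °C; actives lower the ATP signal meaning cytotoxicity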
Outline: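 HCT116 p53-bla cells, 4000/well, dosed after 5 h plating (217-fold dilution of DMSO stocks) and incubated 16 h at 37C. Viability taken as cellular ATP by CellTiter-Glo luminescence after 30 min RT; signal loss marks cytotoxicity.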

[11] = target: Cellular tumor antigen p53 (Homo sapiens) (UniProt P04637); experiment: TOX21_p53_BLA_p2_ratio: Tox21 HCT-116 p53 Agonism Beta-lactamase Assay, Ratio, Phase 2 (AID 2283592)
Outline: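 Read-out is the blue/green (460/530 nm, 405 nm excitation) ratio after 2 h CCF4-AM loading, fitted as gain versus DMSO. Compounds, pinned at 217-fold dilution from DMSO stocks, stayed 16 h on HCT-116 beta-lactamase reporter cells seeded 5 h earlier.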

[12] = target: Cellular tumor antigen p53 (Homo sapiens) (UniProt P04637); experiment: TOX21_p53_BLA_p3_ratio: Tox21 HCT-116 p53 Agonism Beta-lactamase Assay, Ratio, Phase 3 (AID 2283596)
Outline: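 Cells were seeded at 4000/well, rested 5 h at 37C, then dosed with DMSO compound solutions (217-fold dilution) for 16 h. CCF4-AM substrate was loaded for 2 h at room temperature, and the 460/530 nm emission ratio was fitted for gain of signal versus DMSO.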

[13] = TOX21_p53_BLA_p4_viability: Viability Assessment in the Tox21 HCT-116 p53 Agonism Beta-lactamase Assay, Phase 4 (AID 2283597);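 also: hits lower the luminescence signal meaning cytotoxicity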
Outline: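 Cytotoxicity as reduced cellular ATP (CellTiter-Glo luminescence, 30 min room temperature), measured in the same wells following the CCF4 FRET p53 reading. Human HCT-116 cells received compounds in DMSO (217-fold dilution) for 16 h.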

[14] = target: Cellular tumor antigen p53 (Homo sapiens) (UniProt P04637); experiment: TOX21_p53_BLA_p5_ratio: Tox21 HCT-116 p53 Agonism Beta-lactamase Assay, Ratio, Phase 5 (AID 2283599)
Outline: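 HCT-116 p53-bla cells (4000/well) plated 5 h, dosed with compound (217-fold DMSO dilution) for 16 h at 37 C; CCF4-AM substrate 2 h at room temperature. Activity is the 460/530 nm emission ratio (405 nm excitation), fitted in gain-of-signal direction versus DMSO.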

[15] = TOX21_p53_BLA_p5_viability: Viability Assessment in the Tox21 HCT-116 p53 Agonism Beta-lactamase Assay, Phase 5 (AID 2283600)
Outline: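 Viability came from CellTiter-Glo ATP luminescence, read after 30 min at room temperature. Before this, HCT-116 p53-bla cells (4000/well) had 16 hours of compound exposure at 37C, with DMSO stocks diluted 217-fold on transfer.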

[16] = target: Cellular tumor antigen p53 (Homo sapiens) (UniProt P04637); experiment: TOX21_p53_BLA_p4_ratio: Tox21 HCT-116 p53 Agonism Beta-lactamase Assay, Ratio, Phase 4 (AID 2283601)
Outline: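 HCT-116 p53 beta-lactamase reporter cells (4000/well) preincubated 5 h, then compound (217-fold dilution of DMSO stock) for 16 h at 37C. CCF4-AM substrate added 2 h at room temperature; 460/530 nm emission ratio fitted upward versus DMSO.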

[17] = Tanguay_ZF_120hpf_MORT_legacy: (Legacy) Oregon State University Tanguay Lab 120 Hour Post-fertilization zebrafish Assay for Mortality (AID 2283633);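 as to AC50: fitted as increase in binary mortality versus DMSO negative control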
Outline: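 Static waterborne exposure from 6 to 120 hpf at 28C of single dechorionated wild-type (5D) embryos per well, 0.64% DMSO final. Death recorded present/absent by brightfield at 24 and 120 hpf.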

[18] = Tanguay_ZF_120hpf_OTIC_legacy: (Legacy) Oregon State University Tanguay Lab 120 Hour Post-fertilization zebrafish Assay for Otic Vesicle Malformation (AID 2283639)
Outline: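 Brightfield scoring at 120 hpf, binary present/absent; DMSO negative control, 5uM trimethyltin chloride positive control. Static exposure at 28C, final DMSO 0.64% (vol/vol). Dead embryos not scored for malformation.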

Measured: AC50

Sequence of Cellular tumor antigen p53 (Homo sapiens) (P04637 whole entry, looked up): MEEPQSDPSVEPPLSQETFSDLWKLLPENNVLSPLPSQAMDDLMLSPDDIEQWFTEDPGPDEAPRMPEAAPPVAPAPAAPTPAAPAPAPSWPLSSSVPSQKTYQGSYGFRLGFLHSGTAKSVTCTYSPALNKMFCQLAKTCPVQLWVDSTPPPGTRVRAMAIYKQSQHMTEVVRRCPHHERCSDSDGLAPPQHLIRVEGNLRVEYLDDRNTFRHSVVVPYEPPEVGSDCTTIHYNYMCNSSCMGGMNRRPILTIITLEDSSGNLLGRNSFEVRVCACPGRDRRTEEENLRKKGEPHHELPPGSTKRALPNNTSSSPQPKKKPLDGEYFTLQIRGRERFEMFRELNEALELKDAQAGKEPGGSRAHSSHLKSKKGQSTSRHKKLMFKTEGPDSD

CCNC(=O)NC(=O)C(C#N)=NOC
inactive: [2] | [9]
active: [1] 0.306 µM | [3] 37.8 µM | [4] 46 µM | [5] 51.5 µM | [6] 24.5 µM | [7] 19.6 µM | [8] 47 µM

OC(c1ccc(Cl)cc1)(c1ccc(Cl)cc1)C(Cl)(Cl)Cl
active: [1] 79.3 µM | [2] 74.3 µM | [10] 77.9 µM | [12] 49.6 µM | [13] 86.7 µM | [14] 89.8 µM | [15] 71 µM
inactive: [11] | [16] | [17] | [6] | [7] | [8] | [9]

Nc1c(Cl)c(F)nc(OCC(=O)O)c1Cl
not listed: [4] | [9] | [10] | [13] | [16] | [18]
inactive: all other assays above

COCC(C)N(C(=O)CCl)c1c(C)csc1C (centres undefined)
inactive: [1] | [2] | [11] | [12] | [13] | [14] | [15] | [16]
active: [17] 36.4 µM | [3] 18.3 µM | [4] 27.3 µM | [5] 24.8 µM | [6] 8.23 µM | [7] 25.6 µM | [18] 8.94 µM | [8] 31 µM | [9] 8.88 µM

CC1(C)CON(Cc2ccccc2Cl)C1=O
not listed: [4] | [10] | [11] | [15] | [16] | [18]
inactive: all other assays above

CC(C)N1C(=O)N(c2ccccc2)CSC1=NC(C)(C)C
active: [1] 85.1 µM | [2] 84.1 µM | [13] 71.3 µM | [15] 69 µM | [16] 87.2 µM
not listed: [9] | [10]
inactive: all other assays above

Nc1cnn(-c2ccccc2)c(=O)c1Cl
not listed: [10] | [13] | [14] | [18]
inactive: all other assays above

CC1(C)CCC(=Cc2ccc(Cl)cc2)C1(O)Cn1cncn1 (centres undefined)
not listed: [6] | [10]
inactive: all other assays above

CC(C)(C)C(=O)C(Oc1ccc(Cl)cc1)n1cncn1 (centres undefined)
active: [14] 86 µM | [3] 36.8 µM | [4] 41.3 µM | [6] 34.8 µM | [8] 37.5 µM
not listed: [10] | [16] | [17] | [18]
inactive: all other assays above
